Experimental data published in PubChem BioAssay (NCATS).
Inconclusive results are not listed. Entries that show only a call come without a potency. Active and inactive are the calls of the source. Calls follow the shape of the dose curve; as a rule, active = well fitted curve in the direction sought with a large enough effect; inconclusive = small, poorly fitted or top-dose-only effect, or another doubt; inactive = no such curve, though single readings can be large; an effect the other way counts as inactive or inconclusive.

How the values were obtained:
[1] = target: Aldehyde dehydrogenase, mitochondrial (Homo sapiens) (UniProt P05091); assay: qHTS for Inhibitors of the Aldehyde Dehydrogenase Family (ALDH2) Primary screen (AID 2061308); also: nearly all actives have a fitted effect of over 55% in size
[2] = target: Retinaldehyde dehydrogenase 3 (Homo sapiens) (UniProt P47895); assay: qHTS for Inhibitors of the Aldehyde Dehydrogenase Family (ALDH1A3) Primary screen (AID 2061315)

Compound | Potency [1] | Potency [2]
O=[S+]([O-])(Nc1ccc(N2CCNCC2)cc1)c1ccc(NCc2ccc(Cl)cc2O)cc1 | inactive | inactive
C=C1C(=O)OC2CC(C)=C(C(C)CCCOC(C)=O)C(OC(=O)CC(C)CC)C12 (configuration not stated) | inactive | inactive
CC(C)(C)c1cccc(NC(=O)Nc2nnc(-c3ccncc3)s2)c1 | inactive | inactive
Cc1c(P(=S)(c2ccccc2)c2ccccc2)[n+]2ccccc2n1CCc1ccccc1 | inactive | inactive
FC(F)Oc1ccc(C2=Nn3c(nnc3-c3ccccc3Cl)SC2)cc1OCC1CC1 | inactive | inactive
COC(=O)c1ccccc1S(=O)(=O)Nc1ccc(OC)cc1 | inactive | inactive
Cc1noc(-c2ccc(-c3ccc(CC(=O)O)cc3)cc2)c1NC(=O)O[C@H](C)c1ccccc1Cl | inactive | inactive
CCCCNC(=S)NCCCc1cnc[nH]1 | inactive | inactive
C=CCOc1cc(Cl)ccc1C(=O)NCCN(CC)CC | inactive | inactive
O=C(Nc1ccccc1)Nc1nnc(-c2ccncc2)s1 | inactive | inactive
O=C1Cc2cc(S(=O)(=O)N3CCN(c4cccc(C(F)(F)F)c4)CC3)ccc2N1 | inactive | inactive
C/C=C/C=C/C=C/C(=O)O[C@@H]1C=C(CO)[C@](O)(CO)[C@@]2(C)CCCC(C)(C)[C@H]12 | inactive | inactive
CCN(CC)c1ccc(NC(=O)CN(C)Cc2c(O)ccc3ccccc23)cc1 | inactive | inactive
Cc1ccc(S(=O)(=O)Nc2cnccc2C(=O)Nc2nc(-c3nc4ccccc4s3)cs2)cc1 | inactive | inactive
Nc1ccccc1OCCn1c(CCNC(=O)C2CCCCC2)nc2ccccc21 | inactive | inactive
NC(=O)C1CCN(c2nc(-c3ccc4c(c3)OCCCO4)cs2)CC1 | inactive | inactive
c1csc(CNc2ncnc3ccc(-c4ccc5c(c4)OCCO5)cc23)c1 | inactive | inactive
Cc1cc(/C=C2/C(=O)Nc3ccccc32)cc(C)c1O | inactive | inactive
C[C@@H]1[C@H]2[C@H](O[C@@H]3O[C@H](CO)[C@@H](O)[C@H](O)[C@H]3O)OC=C(C(=O)O)[C@H]2C[C@@H]1O | inactive | inactive
CCCc1cc(=O)c2ccccc2n1C | inactive | inactive
Cc1onc(-c2ccccc2Cl)c1C(=O)N[C@@H]1C(=O)N2[C@@H]1SC(C)(C)[C@@H]2C(=O)O | inactive | inactive
CC(=O)c1ccc(C(=O)Nc2nnc(-c3ccco3)o2)cc1 | inactive | inactive

Compound | Potency [1] | Potency [2]
O=C1CCCc2cc(S(=O)(=O)Nc3cnccc3C(=O)Nc3nc(-c4ccccc4)cs3)ccc2N1 | inactive | inactive
Cc1cc(-c2nnc3n2CCCCC3)c(C)n1-c1ccc(C(F)(F)F)cc1 | inactive | inactive
COc1ccccc1NC(=O)C1=C(C)NC(Nc2nc3ccccc3o2)=NC1c1ccccc1Br (configuration not stated) | inactive | inactive
Cc1ccc(NS(=O)(=O)c2ccc(N3CCCC3=O)cc2)cc1C | inactive | inactive
FC(F)(F)c1ccccc1-c1nc(NCc2ccc(-c3ccncc3)cc2)c2ccccc2n1 | inactive | inactive
Cn1nnnc1Sc1ncnc2scc(-c3cccc(F)c3)c12 | inactive | inactive
CC1=C(C(=O)Nc2ccccc2)C(c2ccccc2Cl)N=C(Nc2nc3ccccc3o2)N1 (configuration not stated) | inactive | inactive
CC/C(=C(\c1ccc(O)cc1)c1ccc(OCCNC)cc1)c1ccccc1 | inactive | inactive
C=C(CCC1=C(C)[C@H]2[C@H](CC3[C@@H]4CC=C5C[C@@H](O)C[C@@H](O)[C@]5(C)C4[C@H](O)C[C@@]32C)O1)CO[C@@H]1O[C@H](CO)[C@@H](O)[C@H](O)[C@H]1O (some centres not stated) | inactive | inactive
O=S(=O)(NCc1ccccc1)c1ccc(O)c2ncccc12 | inactive | inactive
CCNc1nc(C#N)nc2c1ncn2-c1cc(F)cc(F)c1 | inactive | inactive
Cn1nnnc1Sc1ncnc2scc(-c3ccc(C(F)(F)F)cc3)c12 | inactive | inactive
C=CC(C)(C)C12CC3C(=O)N4C(CC5(C(C)(C)C=C)c6ccccc6NC45)C(=O)N3C1Nc1ccccc12 (configuration not stated) | inactive | inactive
c1cncc(CNc2ncnc3ccc(-c4ccc5c(c4)OCO5)cc23)c1 | inactive | inactive
O=C1CCc2cc(S(=O)(=O)Nc3cccc(-c4ccccc4)c3)ccc2N1 | inactive | inactive
CCOc1ccc(CCNC(=O)C2CCCCC2)cc1OCC | inactive | inactive
COc1cccc(CNc2ccc(S(=O)(=O)Nc3cnc4ccccc4c3)cc2)c1O | inactive | inactive
O=C(O)c1ccc2c(c1)C(=O)N([C@H](Cc1ccc3ccccc3c1)C(=O)O)C2=O | inactive | inactive
O=C1c2ccccc2C(=O)N1c1ccccc1O | inactive | inactive
COc1ccc(-c2nnc3n2N=C(c2c(OC)cccc2OC)CS3)cc1 | inactive | inactive
Cc1ccc(OCCn2c(CCNC(=O)c3ccc(F)cc3F)nc3ccccc32)cc1 | inactive | inactive
O=C(O)c1cc(F)c(S(=O)(=O)N2CCN(S(=O)(=O)c3ccc4c(c3)OCCO4)CC2)cc1F | inactive | inactive

Compound | Potency [1] | Potency [2]
Cc1cnc(-c2ccccc2C(C)C)nc1NCC1CCN(c2cnccn2)CC1 | inactive | inactive
COc1ccccc1-c1ccc(=O)n(CC(=O)NCCc2ccccc2)n1 | inactive | inactive
Fc1cc(Nc2nc(-c3ccncc3)nc3ccccc23)ccc1C(F)(F)F | inactive | inactive
O=C(Nc1nc(-c2ccccc2)cs1)c1ccccc1 | inactive | inactive
Cc1ccnc(NC(=S)N2CCN(c3cccc(N(C)C)c3)CC2)c1 | inactive | inactive
Cc1c(P(=S)(c2ccccc2)c2ccccc2)[n+]2ccccc2n1CCCc1ccccc1 | inactive | inactive
CC(=O)Nc1cccc(OC2=NS(=O)(=O)c3ccccc32)c1 | inactive | inactive
COc1cccc(CNc2ccc(S(=O)(=O)Nc3nccs3)cc2)c1 | inactive | inactive
COc1ccc2c(c1)Oc1ncn(CCN3CCOCC3)c(=N)c1C2c1ccc(OC)c(OC)c1 (configuration not stated) | inactive | inactive
Cc1ccc(S(=O)(=O)n2cc(C(=O)Nc3ccc(-c4ccccc4)cc3)c3ccccc32)cc1 | inactive | inactive
COc1cc(Cl)c(C)cc1NC(=O)C(OC(=O)CNC(=O)c1ccccc1)c1ccccc1 (configuration not stated) | inactive | inactive
Cc1ccnc(C(=S)N2CCN(c3cccc(C(F)(F)F)c3)CC2)c1 | inactive | inactive
O=C(Nc1ccc(-c2nc3ccccc3[nH]2)cc1)Nc1ccc2c(c1)CCCO2 | inactive | inactive
CCOC(=O)c1[nH]c2c(c1C)C(=O)CCC2 | inactive | inactive
CCN(CC)Cc1cccc(/C=C/c2nc3ccc(F)cc3c(=O)n2-c2ccccc2Cl)n1 | inactive | inactive
O=C(Nc1ccc(-n2cncn2)c(F)c1)Nc1nnc(-c2ccncc2)s1 | inactive | inactive
O=C(Nc1ccccc1)Nc1nc(Nc2cc(F)cc(F)c2)nc(NC2CCCC2)n1 | inactive | inactive
CC(=O)CC(=O)Nc1ccc(Cl)c(C(F)(F)F)c1 | inactive | inactive
Cc1ccc(CNc2ncnc3ccc(-c4ccoc4C)cc23)o1 | inactive | inactive
O=C(CNC(=O)C1CCCCC1)OC(C(=O)c1ccccc1)c1ccccc1 (configuration not stated) | inactive | inactive
CNCC(=O)Nc1ccc(Cl)cc1C(=O)c1ccc[nH]1 | inactive | inactive
CCCc1cc(F)c(S(=O)(=O)N2CCN(S(=O)(=O)c3ccc4c(c3)OCCO4)CC2)cc1F | inactive | inactive

Compound | Potency [1] | Potency [2]
COc1cccc(-c2ccc(-c3nc4ccccc4c(=O)[nH]3)o2)c1 | inactive | inactive
COc1ccc(C2=Nn3c(nnc3-c3ccc(OC)c(OC)c3)SC2)cc1 | inactive | inactive
N#CN1CCC(NC(=O)c2cccc(F)c2)CC1 | inactive | inactive
Cc1cc(-c2ccccc2)n2ncc(C(=O)Nc3ccc(Cl)c(Cl)c3)c2n1 | inactive | inactive
O=C1CCCC2=C1C(c1[nH]ncc1Cl)N=C(Nc1nccs1)N2 (configuration not stated) | inactive | inactive
CC(C)c1ccccc1-c1nc(NCc2ccc(-c3cccnc3)cc2)c2[nH]cnc2n1 | inactive | inactive
N#Cc1ccc(Nc2nn3c(=O)c4ccccc4nc3s2)cc1 | inactive | inactive
CC1(C)CC(C(=O)Nc2ccc([S+](=O)([O-])Nc3nccs3)cc2)C1 | inactive | inactive
Cc1cc(C)nc(NC(=S)N2CCN(c3ccc(NS(C)(=O)=O)nn3)CC2)c1 | inactive | inactive
O=C(CNC(=O)c1ccncc1)OC(C(=O)Nc1cc(C(F)(F)F)ccc1Cl)c1ccccc1 (configuration not stated) | inactive | inactive
Cn1ncc(Cl)c1-c1cc(C(=O)N[C@H](CN)Cc2ccc(F)c(F)c2)oc1Cl | inactive | inactive
NC(=O)c1ccc(Cc2c(-c3cccc(-c4ccccc4)c3)[nH]n(-c3nc(C(=O)O)cs3)c2=O)cc1 | inactive | inactive
CC(=O)Nc1sc2c(c1C#N)CCN(C(C)C)C2 | inactive | inactive
CCc1ccccc1C(=O)N1CCc2cc(-c3nc(NC(=O)Cc4ccc5c(c4)OCO5)sc3C)ccc21 | inactive | inactive
Cn1c2cc(C=O)sc2c2cnn(Cc3ccccc3F)c(=O)c21 | inactive | inactive
CCOC(=O)c1c(/C=N/Nc2ccccc2)c2sc(C)cc2n1C | inactive | inactive
CCOC(=O)C1CCC(C(=O)Nc2ccc([S+](=O)([O-])Nc3nccs3)cc2)CC1 (configuration not stated) | inactive | inactive
CCNC(=O)c1ccc(-c2ccc3ncnc(NCc4nc(C)cs4)c3c2)o1 | inactive | inactive
O=C(Nc1ccc(S(=O)(=O)Nc2ncc(-c3ccccc3)s2)cc1)c1ccc2ccccc2c1 | inactive | inactive
O=S(=O)(Nc1cnc2ccccc2c1)c1ccc(NCc2ccc(Br)cc2O)cc1 | inactive | inactive
